Laboratory results published in PubChem BioAssay (NCATS).
Where “and” joins values, the source holds several entries; their conditions need not be identical. Equal values may be shown once. Records with an inconclusive call do not appear. Calls of active or inactive are those of the source. Unless noted, calls come from the whole dose curve; as a rule, active = well fitted curve in the direction sought with a large enough effect; inconclusive = small, poorly fitted or top-dose-only effect, or another doubt; inactive = no such curve, though single readings can be large; an effect the other way counts as inactive or inconclusive.

Columns and labels:
[1] = Validation of Assay for Modulators of Lamin A Splicing (AID 1459; active = well fitted curve in the direction sought with a large enough effect in the signal ratio; the % refers to the signal ratio;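 note: cells exposed to compound for two days before reading; 0% is about no effect; ratio rise marks activators and ratio drop marks inhibitors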)
Method in brief: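 Dual-reporter HeLa S3 line (lamin A-EGFP minigene, DsRed2) treated with compounds 48 hrs, 0.5% DMSO final. Endpoint: EGFP/DsRed2 total intensity ratio from laser-scanning microplate cytometry.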

[2] = qHTS Assay for Lipid Storage Modulators (AID 1519; calls by dose curve; for activity change, negative = inhibition: % is set by controls: 0 for no effect and ±100 for the full control effect); conditions: Drosophila S3 cells, BODIPY lipid droplet/cell ratio, laser cytometry, cells loaded with oleic acid; for activity change, negative = inhibition: at 57.5 µM (top of the series)
Method in brief: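 Cells seeded at 5,000 per well were treated with compounds over a concentration series and loaded with oleic acid (400 uM, as added). Lipid droplet fluorescence (488 nm excitation, 500-530 nm channel) was read by laser-scanning cytometry and normalized to 20 uM Triacsin C.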

[3] = target: DNA repair nuclease/redox regulator APEX1 (Homo sapiens) (UniProt P27695); test: qHTS Validation Assay for Inhibitors of the Human Apurinic/apyrimidinic Endonuclease 1 (APE1) (AID 1705;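 note: TAMRA fluorescence gain over two minutes as APE1 cuts a quenched THF abasic duplex; % is set by controls: 0 for no effect and ±100 for the full control effect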)
Method in brief: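 Substrate: 50 nM final fluorophore/quencher THF-abasic duplex. Enzyme preincubated with compounds 15 min, RT. Progress derived from fluorescence difference, third minus first kinetic read.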

[4] = Counterscreen for APE1 Inhibitors: Fluorescent Dye Displacement Validation Assay (AID 1707);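 note: plate controls were ThO with dsDNA and no compound for no effect and ThO without dsDNA for full effect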
Method in brief: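 Loss of Thiazole Orange fluorescence marks promiscuous DNA binders. The dye (250 nM) is mixed with 50 nM abasic-site dsDNA in pH7.5 Tris buffer containing MgCl2, then compounds are added and emission is read once.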

[5] = target: Endonuclease 4 (Escherichia coli (strain K12)) (UniProt P0A6C1); test: Counterscreen for APE1 Inhibitors: qHTS Validation Assay for Inhibitors of Endonuclease IV (AID 1708); note: % is set by controls: 0 for no effect and ±100 for the full control effect
Method in brief: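 Enzyme (2 nM) + compound, 15 min RT; add 50 nM TAMRA/BHQ-2 THF-site dsDNA; kinetic read ex525/em598, 3 reads/60 s; activity = read 3 − read 1. Buffer Tris pH 7.5, 50 mM NaCl, 2 mM MgCl2, DTT, Tween-20.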

[6] = qHTS for differential inhibitors of proliferation of Plasmodium falciparum line Dd2 (AID 1882); conditions: Potency: Plasmodium falciparum Dd2 proliferation inhibition;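 note: plate controls were DMSO vehicle for no effect and 0.29 µM artemisinin for full effect; nearly all actives have a fitted effect of over 65% in size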
Method in brief: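 SYBR Green DNA fluorescence (ex 485, em 535 nm) after overnight lysis quantifies parasite growth; compound exposure lasted 72 h at 37 C on infected red cells at 2.5% hematocrit, 0.3% parasitemia (final). Artemisinin 0.29 uM and vehicle wells define normalization.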

[7] = target: Ferritin light chain (Equus caballus) (UniProt P02791); test: qHTS Validation Assay for Identification of Novel General Anesthetics (AID 2323); note: % is set by controls: 0 for no effect and ±100 for the full control effect
Method in brief: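 Normalized fluorescence response, scaled between free 1-AMA and 1-AMA/apoferritin complex, fitted to a four-parameter Hill equation for concentration-effect values. Binding mix: 10 uM horse-spleen apoferritin, 50% saturated 1-AMA in PBS; read 380/535 nm after 10 min.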

[8] = target: ATP-dependent DNA helicase Q1 (Homo sapiens) (UniProt P46063); test: qHTS Validation Assay for Inhibitors of RecQ-Like Dna Helicase 1 (RECQ1) (AID 2353);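 note: plate controls were DMSO vehicle for no effect and enzyme-free control for full effect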
Method in brief: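 RECQ1T1 50 nM; forked duplex (20 bp + 30-nt ss tails) 200 nM, ATP 2 mM final; pH 8.0, 2 mM MgCl2, 2.5 ug/ml poly(dI-dC); 15 min compound preincubation; discontinuous kinetic read over 2 h at RT.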

[9] = Validation screen for small molecules that induce DNA re-replication in MCF 10A normal breast cells (AID 463097); note: 0% is about no effect; nearly all actives have a fitted effect of over 60% in size
Method in brief: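 Following 48 hr compound incubation (37 C, 5% CO2), MCF 10A cells receive Hoechst for 40 min at 37 C. Nuclei are then scanned (excitation 405 nm, emission 500-530 nm) for total fluorescence intensity.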

[10] = Quantitative high throughput screen for delayed death inhibitors of the malarial parasite plastid, 48 hour incubation (AID 488752); note: % is set by controls: 0 for no effect and ±100 for the full control effect; nearly all actives have a fitted effect of over 65% in size
Method in brief: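 First, compound was pinned into RPMI 1640 medium containing 0.5% Albumax. Next, reporter-parasite-infected erythrocytes were added to 2% hematocrit and 0.1% parasitemia. After 48 h at 37 C under 5% CO2, luciferase detection reagent was added and luminescence read.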

[11] = target: M-phase phosphoprotein 8 (Homo sapiens) (UniProt Q99549); test: qHTS Validation Assay for Inhibitors for MPP8 Chromodomain Interactions with Methylated Histone Tails (AID 488949); note: nearly all actives have a fitted effect of over 55% in size; note: potency is the fitted concentration of half-maximal effect
Method in brief: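 Chemiluminescent proximity assay: histidine-tag capture via nickel acceptor beads, biotin peptide via streptavidin donor beads. Protein and peptide each at 50 nM, pH 7.4, with 30 min incubations at room temperature for complex formation, compound exposure and bead binding.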

[12] = target: Transient receptor potential cation channel subfamily V member 1 (Homo sapiens) (UniProt Q8NER1); test: HTS Assay for Compounds that Act as Enhancers of the Vanilloid Receptor 1 (AID 488979); note: 0% is about no effect
Method in brief: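 TRPV1-expressing cells loaded with Fluo-8 calcium dye; compounds added and calcium influx read kinetically for 3 min (agonist phase), then capsaicin at EC20 added and read 2 min more for enhancement. Fluorescence ex 480/em 520 nm.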

[13] = target: Thyrotropin receptor (Homo sapiens) (UniProt P16473); test: qHTS Assay for Antagonists of the Thyroid Stimulating Hormone Receptor (AID 488980); note: 0% is about no effect
Method in brief: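 Inhibition of TSH-stimulated cAMP accumulation was quantified by homogeneous time-resolved FRET in TSHR-transfected HEK293 cells. Agonist: TSH, 4 nM final (EC80).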

[14] = target: Thyrotropin-releasing hormone receptor (Homo sapiens) (UniProt P34981); test: qHTS for Small Molecule Agonists and Allosteric Enhancers of Human TRH Receptor: Validation Screen for Agonists (AID 493127;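 active = calcium activation more than 3 SD above the typical response in the agonist read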;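 note: intracellular calcium rise by fluo-8 fluorescence before TRH EC20 addition; 0% is about no effect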); conditions: TRH receptor agonist cell assay; at 2 µM; stronger effect = higher value
Method in brief: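 Compounds are added by online pintool to dye-loaded TRHR cells while fluorescence is recorded every second. A rise in calcium signal during the agonist read marks activation; a later 10 nM TRH addition (EC20) serves the separate enhancer mode.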

[15] = target: Galactokinase (Homo sapiens) (UniProt P51570); test: qHTS Validation Assay for Inhibitors of Human Galactokinase (GALK) (AID 493189); note: 0% is about no effect
Method in brief: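 Enzyme activity is inferred from ATP consumption: human GALK phosphorylates galactose (100 uM) using 35 uM ATP for 1 h at room temperature, and luciferase-based Kinase-Glo Plus reports unconsumed ATP.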

[16] = target: Voltage-gated inwardly rectifying potassium channel KCNH2 (Homo sapiens) (UniProt Q12809); test: qHTS Assay for Small Molecule Inhibitors of the Human hERG Channel Activity (AID 588834);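 note: top concentration of the series differs between compounds; % is set by controls: 0 for no effect and ±100 for the full control effect; lower thallium flux fluorescence means stronger hERG block; nearly all actives have a fitted effect of over 50% in size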
Method in brief: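 Homogeneous FluxOR thallium flux assay using hERG-expressing U2OS cells (BacMam). Compound treatment about 10 minutes preceded stimulation; reduced fluorescence taken as channel block.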

[17] = qHTS for differential inhibitors of proliferation of Plasmodium falciparum line 3D7 (AID 1876);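 note: parasite growth measured after three days of culture; 0% = vehicle wells and -100% = reference inhibitor wells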
[18] = Quantitative high throughput screen for delayed death inhibitors of the malarial parasite plastid, 96 hour incubation (AID 488745);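 note: luciferase-expressing P. falciparum in erythrocytes at 2% hematocrit and 0.1% parasitemia; % is set by controls: 0 for no effect and ±100 for the full control effect; nearly all actives have a fitted effect of over 70% in size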
Method in brief: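 Readout is firefly luciferase luminescence from an integrated reporter in P. falciparum; lower signal marks inhibited growth. Cultures at 2% hematocrit and 0.1% parasitemia were treated with compound across two generations (96 h, 37 C, 5% CO2).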

[19] = qHTS drug screen for cell cycle checkpoint inhibitors in PARPi-resistant BRCA-mutant ovarian cancer cell lines. (AID 1963452; calls by dose curve; note: potency is the fitted concentration of half-maximal effect); conditions: PEO1/OlaR viability, CellTiter-Glo luminescence, 96 h; for Z-AUC: stronger effect = lower value
Method in brief: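 PEO1, PEO4 and PEO1/OlaR ovarian cancer cells, 600 per well, exposed 96 h at 37C to a dilution series. Viability read by CellTiter-Glo luminescence, normalized to DMSO and empty wells; activity summarized as Z-AUC.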

[20] = qHTS assay to identify inhibitors of the type 1 interferon - major histocompatibility complex class I in skeletal muscle: Counter screen cell viability and HiBit confirmation (AID 1347412); conditions: iHSKM muscle cells + IFN-b, HiBiT or CellTiter-Glo, 24 h; for activity change, negative = inhibition: at 45.9 µM (top of the series); note: potency is the fitted concentration of half-maximal effect; for all read-outs here: nearly all actives have a fitted effect of over 60% in size
Method in brief: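 Human myoblast knock-in line, 4.0 ng/ml IFN-beta stimulation, 24 h compound treatment. Endpoints: HiBiT lytic luminescence (HLA-B level) and CellTiter Glo (ATP). Dosing 12 concentrations, 3-fold steps, 46 uM highest final.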

[21] = measured here: cell count channel max response
[22] = measured here: lipid channel max response
[23] = measured here: PEO1 parental Z-AUC

Chain of Galactokinase (Homo sapiens) (P51570 whole entry, looked up): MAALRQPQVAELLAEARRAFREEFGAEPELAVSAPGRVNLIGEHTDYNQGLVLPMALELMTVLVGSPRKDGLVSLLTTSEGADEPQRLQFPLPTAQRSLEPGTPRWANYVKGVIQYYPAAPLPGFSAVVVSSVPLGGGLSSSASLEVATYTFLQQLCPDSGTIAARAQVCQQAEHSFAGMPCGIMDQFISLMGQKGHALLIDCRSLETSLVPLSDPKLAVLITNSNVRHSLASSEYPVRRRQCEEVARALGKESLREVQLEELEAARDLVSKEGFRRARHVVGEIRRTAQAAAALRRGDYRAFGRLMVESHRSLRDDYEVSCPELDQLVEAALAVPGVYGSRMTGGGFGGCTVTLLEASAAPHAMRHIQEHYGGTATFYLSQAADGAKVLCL
Chain of M-phase phosphoprotein 8 (Homo sapiens) (Q99549 whole entry, looked up): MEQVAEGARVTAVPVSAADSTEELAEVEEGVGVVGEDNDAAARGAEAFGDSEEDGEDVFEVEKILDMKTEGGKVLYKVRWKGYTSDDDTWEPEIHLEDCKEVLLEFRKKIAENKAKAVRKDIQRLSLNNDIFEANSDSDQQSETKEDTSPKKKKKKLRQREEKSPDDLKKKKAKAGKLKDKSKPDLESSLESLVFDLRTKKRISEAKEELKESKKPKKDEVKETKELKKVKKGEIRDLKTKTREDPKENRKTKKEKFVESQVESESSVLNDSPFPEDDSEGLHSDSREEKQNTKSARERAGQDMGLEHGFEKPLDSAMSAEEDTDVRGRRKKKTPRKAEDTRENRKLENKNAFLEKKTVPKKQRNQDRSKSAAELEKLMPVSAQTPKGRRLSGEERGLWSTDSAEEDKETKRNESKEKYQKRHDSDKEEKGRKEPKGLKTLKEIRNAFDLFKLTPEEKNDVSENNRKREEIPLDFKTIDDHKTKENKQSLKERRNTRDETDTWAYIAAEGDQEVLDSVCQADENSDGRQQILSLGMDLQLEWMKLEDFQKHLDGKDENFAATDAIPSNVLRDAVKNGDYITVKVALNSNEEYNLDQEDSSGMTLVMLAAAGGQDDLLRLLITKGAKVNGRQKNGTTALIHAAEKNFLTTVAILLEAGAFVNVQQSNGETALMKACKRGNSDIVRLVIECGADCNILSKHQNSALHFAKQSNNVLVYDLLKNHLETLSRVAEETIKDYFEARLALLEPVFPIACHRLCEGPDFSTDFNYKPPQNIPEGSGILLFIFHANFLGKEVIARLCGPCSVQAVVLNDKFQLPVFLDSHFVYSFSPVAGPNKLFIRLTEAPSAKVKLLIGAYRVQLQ
Chain of Transient receptor potential cation channel subfamily V member 1 (Homo sapiens) (Q8NER1 whole entry, looked up): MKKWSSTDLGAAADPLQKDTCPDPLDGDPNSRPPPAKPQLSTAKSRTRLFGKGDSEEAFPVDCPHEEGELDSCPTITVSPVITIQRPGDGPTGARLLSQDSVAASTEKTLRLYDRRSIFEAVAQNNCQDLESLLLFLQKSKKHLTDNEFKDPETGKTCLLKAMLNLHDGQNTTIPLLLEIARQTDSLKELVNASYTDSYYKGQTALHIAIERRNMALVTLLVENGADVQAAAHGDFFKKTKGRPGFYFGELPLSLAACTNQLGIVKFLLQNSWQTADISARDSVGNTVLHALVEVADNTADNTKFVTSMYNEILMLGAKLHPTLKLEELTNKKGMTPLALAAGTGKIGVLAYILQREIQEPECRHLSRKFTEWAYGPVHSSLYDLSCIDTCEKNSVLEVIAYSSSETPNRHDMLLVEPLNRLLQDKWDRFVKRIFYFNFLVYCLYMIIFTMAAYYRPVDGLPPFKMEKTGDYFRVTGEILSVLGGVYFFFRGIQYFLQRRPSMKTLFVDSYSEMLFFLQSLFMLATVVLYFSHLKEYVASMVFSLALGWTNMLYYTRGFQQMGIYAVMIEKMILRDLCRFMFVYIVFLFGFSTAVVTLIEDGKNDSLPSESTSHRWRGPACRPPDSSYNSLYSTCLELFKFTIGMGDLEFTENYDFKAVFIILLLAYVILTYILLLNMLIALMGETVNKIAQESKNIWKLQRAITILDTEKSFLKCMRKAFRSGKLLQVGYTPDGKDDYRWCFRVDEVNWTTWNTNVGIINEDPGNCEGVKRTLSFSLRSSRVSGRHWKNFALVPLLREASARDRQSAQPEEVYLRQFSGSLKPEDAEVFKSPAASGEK
Chain of Thyrotropin-releasing hormone receptor (Homo sapiens) (P34981 whole entry, looked up): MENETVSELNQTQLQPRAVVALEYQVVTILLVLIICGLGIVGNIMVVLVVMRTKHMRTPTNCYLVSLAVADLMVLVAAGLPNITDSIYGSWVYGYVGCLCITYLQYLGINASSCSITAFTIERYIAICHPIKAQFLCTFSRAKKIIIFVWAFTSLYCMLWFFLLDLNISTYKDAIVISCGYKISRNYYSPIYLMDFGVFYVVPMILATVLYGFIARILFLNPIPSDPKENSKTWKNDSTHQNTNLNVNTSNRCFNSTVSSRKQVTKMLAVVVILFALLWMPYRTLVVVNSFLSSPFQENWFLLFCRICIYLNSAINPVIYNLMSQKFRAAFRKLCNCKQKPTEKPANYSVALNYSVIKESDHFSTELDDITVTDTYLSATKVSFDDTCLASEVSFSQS
Chain of DNA repair nuclease/redox regulator APEX1 (Homo sapiens) (P27695 whole entry, looked up): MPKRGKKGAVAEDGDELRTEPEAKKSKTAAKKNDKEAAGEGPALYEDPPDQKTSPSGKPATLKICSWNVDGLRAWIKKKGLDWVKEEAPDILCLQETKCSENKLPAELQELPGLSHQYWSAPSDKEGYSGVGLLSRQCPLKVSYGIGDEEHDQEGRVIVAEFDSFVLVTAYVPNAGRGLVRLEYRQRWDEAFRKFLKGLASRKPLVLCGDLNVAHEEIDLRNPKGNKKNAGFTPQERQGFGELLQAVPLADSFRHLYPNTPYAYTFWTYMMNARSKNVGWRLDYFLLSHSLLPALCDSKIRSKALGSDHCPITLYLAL
Chain of Voltage-gated inwardly rectifying potassium channel KCNH2 (Homo sapiens) (Q12809 whole entry, looked up): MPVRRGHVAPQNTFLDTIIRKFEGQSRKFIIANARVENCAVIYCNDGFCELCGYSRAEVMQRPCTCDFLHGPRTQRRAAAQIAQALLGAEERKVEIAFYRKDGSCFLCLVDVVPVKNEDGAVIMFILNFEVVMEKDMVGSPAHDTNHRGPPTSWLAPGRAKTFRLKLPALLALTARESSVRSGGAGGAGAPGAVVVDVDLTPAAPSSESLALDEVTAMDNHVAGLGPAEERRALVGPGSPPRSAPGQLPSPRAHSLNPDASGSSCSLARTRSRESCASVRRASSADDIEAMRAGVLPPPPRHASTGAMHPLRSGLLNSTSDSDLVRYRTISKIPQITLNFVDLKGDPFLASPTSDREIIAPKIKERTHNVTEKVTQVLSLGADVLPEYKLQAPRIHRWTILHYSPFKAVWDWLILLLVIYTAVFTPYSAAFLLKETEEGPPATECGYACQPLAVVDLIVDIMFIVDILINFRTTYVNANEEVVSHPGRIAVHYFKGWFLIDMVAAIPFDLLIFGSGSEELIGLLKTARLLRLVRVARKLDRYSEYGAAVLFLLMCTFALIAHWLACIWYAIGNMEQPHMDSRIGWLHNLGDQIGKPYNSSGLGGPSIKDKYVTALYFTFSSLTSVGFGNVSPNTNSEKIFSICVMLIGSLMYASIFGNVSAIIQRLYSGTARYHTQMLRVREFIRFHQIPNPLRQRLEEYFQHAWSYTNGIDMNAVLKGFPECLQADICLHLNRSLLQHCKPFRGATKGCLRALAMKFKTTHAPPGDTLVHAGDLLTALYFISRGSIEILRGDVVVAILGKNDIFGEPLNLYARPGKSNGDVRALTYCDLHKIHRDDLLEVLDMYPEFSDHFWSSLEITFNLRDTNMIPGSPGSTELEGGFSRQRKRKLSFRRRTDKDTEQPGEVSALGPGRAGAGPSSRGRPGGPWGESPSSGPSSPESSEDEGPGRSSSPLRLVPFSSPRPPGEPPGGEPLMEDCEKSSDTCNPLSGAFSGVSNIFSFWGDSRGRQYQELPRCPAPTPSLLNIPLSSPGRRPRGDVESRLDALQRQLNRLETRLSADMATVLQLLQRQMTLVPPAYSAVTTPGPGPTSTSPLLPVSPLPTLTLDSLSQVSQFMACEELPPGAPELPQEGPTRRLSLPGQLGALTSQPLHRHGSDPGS
Chain of Thyrotropin receptor (Homo sapiens) (P16473 whole entry, looked up): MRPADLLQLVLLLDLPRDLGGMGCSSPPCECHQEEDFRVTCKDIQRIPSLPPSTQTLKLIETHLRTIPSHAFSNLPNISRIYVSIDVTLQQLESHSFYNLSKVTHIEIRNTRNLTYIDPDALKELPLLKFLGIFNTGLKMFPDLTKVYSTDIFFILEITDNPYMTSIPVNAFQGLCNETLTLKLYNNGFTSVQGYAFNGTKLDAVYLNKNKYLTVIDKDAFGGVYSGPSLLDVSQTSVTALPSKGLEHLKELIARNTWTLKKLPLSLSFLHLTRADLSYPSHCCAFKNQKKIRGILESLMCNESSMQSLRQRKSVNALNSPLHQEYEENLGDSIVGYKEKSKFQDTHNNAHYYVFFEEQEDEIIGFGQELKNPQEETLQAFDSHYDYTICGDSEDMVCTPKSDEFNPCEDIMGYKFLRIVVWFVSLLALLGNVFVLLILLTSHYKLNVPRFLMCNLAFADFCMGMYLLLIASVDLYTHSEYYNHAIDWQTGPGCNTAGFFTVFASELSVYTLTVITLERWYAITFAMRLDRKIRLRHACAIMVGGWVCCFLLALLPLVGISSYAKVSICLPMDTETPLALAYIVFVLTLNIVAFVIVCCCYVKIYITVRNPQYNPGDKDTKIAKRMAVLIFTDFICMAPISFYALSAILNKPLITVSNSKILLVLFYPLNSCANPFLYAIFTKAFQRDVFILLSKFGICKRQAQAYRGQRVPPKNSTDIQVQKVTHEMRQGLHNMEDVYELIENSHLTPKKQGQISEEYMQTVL
Chain of Ferritin light chain (Equus caballus) (P02791 2-175 limits assumed): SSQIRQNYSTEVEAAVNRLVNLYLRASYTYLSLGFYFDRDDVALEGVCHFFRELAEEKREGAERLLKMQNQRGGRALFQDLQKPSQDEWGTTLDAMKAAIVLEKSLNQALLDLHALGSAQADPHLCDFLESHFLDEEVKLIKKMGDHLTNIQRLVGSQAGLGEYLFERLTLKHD

CC(=O)O[C@H]1C[C@@H]2CCC3C(CC[C@@]4(C)[C@H]3C[C@H]([N+]3(C)CCCCC3)[C@@H]4OC(C)=O)[C@@]2(C)C[C@@H]1[N+]1(C)CCCCC1 (stereo partly specified)
-31.8%: max response [2, 21]
-31.3%: max response [2, 22]
inactive: outcome [1] | activity change, negative = inhibition [2] 0.655% | Potency [3] | Potency [4] | outcome [5] | Potency [6] | outcome [7] | Potency [8] | outcome [9] | Potency [10] | Potency [11] | outcome [12] | outcome [13] | activation [14] 0.25% | outcome [15] | Potency [16]

NCCNC(=O)c1ccc(Cl)cc1
inactive: outcome [1] | activity change, negative = inhibition [2] -0.17% and -0.521% | Potency [3] | Potency [4] | outcome [5] | Potency [17] | Potency [6] | outcome [7] | Potency [8] | outcome [9] | Potency [18] | Potency [10] | Potency [11] | outcome [12] | outcome [13] | activation [14] 0.625% | outcome [15] | Potency [16]
0.461% and 25.8%: max response [2, 21]
1.39% and 22.5%: max response [2, 22]

N=C1Sc2ccccc2C2=NCCCN12
inactive: outcome [1] | activity change, negative = inhibition [2] -3.51% | Potency [3] | Potency [4] | outcome [5] | Potency [17] | Potency [6] | outcome [7] | Potency [8] | outcome [9] | Potency [18] | Potency [10] | outcome [12] | outcome [13] | activation [14] 0.125% | outcome [15] | Potency [16]
-6.86%: max response [2, 21]
active: Potency [11] 10 µM
-8.77%: max response [2, 22]

Nc1nc(SCc2ccc([N+](=O)[O-])cc2)c2ncn([C@@H]3O[C@H](CO)[C@H](O)[C@H]3O)c2n1
inactive: outcome [1] | activity change, negative = inhibition [2] -2% | Potency [3] | Potency [4] | outcome [5] | Potency [8] | outcome [9] | Potency [18] | Potency [10] | Potency [11] | outcome [12] | outcome [13] | activation [14] 0.75% | outcome [15]
-35.2%: max response [2, 21]
-38%: max response [2, 22]

CCN(CC)CCNC(=O)c1c(C)[nH]c(/C=C2/C(=O)Nc3ccc(-c4csc(-c5ccccc5)n4)cc32)c1C
active: Potency ([20]; Viability) 24.9 µM
inactive: Z-AUC [19] 0.984
0.413: Z-AUC [19, 23]
-0.34: Z-AUC ([19]; measured here: PEO4 Z-AUC)

COc1nnc2ccc(N3CCC(c4ccc(OCCN5CCN(C)C(=O)[C@H]5C)cc4)CC3)nn12
-1.83: Z-AUC ([19]; measured here: PEO4 Z-AUC)
inactive: activity change, negative = inhibition ([20]; Viability) 14.1%
-1.72: Z-AUC [19, 23]
active: Potency [19] 0.195 µM

CN1C(=O)CCC1c1cccnc1 (stereo unspecified)
10.6%: max response [2, 22]
-1.85%: max response [2, 21]
inactive: outcome [1] | activity change, negative = inhibition [2] 10.8% | Potency [3] | Potency [4] | outcome [5] | Potency [6] | outcome [7] | Potency [8] | outcome [9] | Potency [10] | Potency [11] | outcome [12] | outcome [13] | activation [14] 1.19% | outcome [15]

Cc1ccccc1N1CCN(S(=O)(=O)C[C@]23CCC(CC2NC(=O)[C@@H](N)CCS(C)(=O)=O)C3(C)C)CC1 (stereo partly specified)
-10.9%: max response [2, 22]
inactive: outcome [1] | activity change, negative = inhibition [2] 0.353% | Potency [3] | Potency [4] | Potency [17] | outcome [7] | Potency [8] | outcome [9] | Potency [18] | Potency [10] | outcome [12] | outcome [13] | activation [14] 1% | outcome [15] | Potency [16]
-14.5%: max response [2, 21]

CCCc1cc(C(=O)N[C@H](Cc2ccc(-c3cccc(OC(F)(F)F)c3)nc2)C(=O)N[C@@H]2CCNC2)sc1C
-0.851: Z-AUC ([19]; measured here: PEO4 Z-AUC)
-0.801: Z-AUC [19, 23]
inactive: Z-AUC [19] -0.805
active: Potency ([20]; Viability) 35.2 µM

C=CCN(/C=C1\C(=O)O[C@@H](COC)[C@]2(C)C1=C(O)C(=O)C1=C2[C@@H](OC(C)=O)C[C@]2(C)C(=O)CC[C@H]12)CC=C
0.0227: Z-AUC [19, 23]
0.306: Z-AUC ([19]; measured here: PEO4 Z-AUC)
inactive: Z-AUC [19] -0.265 | activity change, negative = inhibition ([20]; HiBiT) -5.45%

Cc1cn([C@H]2C[C@@H](N=[N+]=[N-])[C@@H](CO)O2)c(=O)[nH]c1=O
-8.16%: max response [2, 22]
-9.17%: max response [2, 21]
inactive: outcome [1] | activity change, negative = inhibition [2] 0.117% | Potency [3] | Potency [4] | outcome [5] | Potency [17] | Potency [6] | outcome [7] | Potency [8] | outcome [9] | Potency [18] | Potency [10] | Potency [11] | outcome [12] | outcome [15] | Potency [16]

CC(C)C1NC(=O)[C@H](CCCCN)NC(=O)[C@@H](Cc2c[nH]c3ccccc23)NC(=O)[C@H](Cc2ccc(O)cc2)NC(=O)[C@H](C)N(C)C(=O)[C@H](Cc2ccccc2)NC1=O (stereo partly specified)
inactive: outcome [1] | activity change, negative = inhibition [2] 0.502% | Potency [3] | Potency [4] | outcome [5] | Potency [17] | Potency [6] | Potency [8] | outcome [9] | Potency [18] | Potency [10] | Potency [11] | outcome [12] | outcome [13] | activation [14] -0.438% | outcome [15] | Potency [16]
23%: max response [2, 22]
25.5%: max response [2, 21]
